Laboratory results taken from PubChem BioAssay (EPA / NIEHS).
Inconclusive results are not listed. A structure can be active in one record and inactive in another. Active and inactive are the calls of the source. How the source made its calls, unless noted: active means hit-call score of the fitted dose curve at least 0.9, where 1 is the maximum; inactive means score below 0.9.

Experiments:
[1] = target: human RAR-related Orphan Receptor beta (RORb), RORB (gene 6096) (UniProt Q92753); experiment: ATG_RORb_TRANS: Attagene TRANS-FACTORIAL HepG2 Assay for human RAR-related Orphan Receptor beta (RORb) (AID 2283010; active means hit-call score of the fitted dose curve at least 0.9, where 1 is the maximum)
Outline: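 HepG2 cells were transiently transfected with multiplexed GAL4-UAS reporter units expressing chimeric nuclear receptor–GAL4 proteins, then dosed for 24 h. Reporter mRNA was quantified by RT-PCR with fluorescent labelling and capillary electrophoresis; gain of signal was fitted relative to DMSO.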

[2] = read-out: E-selectin (Homo sapiens) (UniProt P16581); experiment: BSK_3C_Eselectin: BioMAP Diversity Plus: 3C Assay for Eselectin Biomarker Activity (AID 2283015); conditions: primary human endothelial cells (HUVEC); actives raise or lower the signal
Outline: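 HUVEC, 3C stimulation; compound exposure 24 h; E-selectin by ELISA; gain- or loss-of-signal fitted bidirectionally vs DMSO baseline.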

[3] = read-out: Interleukin-1 alpha (IL1a), IL1A (gene 3552); experiment: BSK_BE3C_IL1a: BioMAP Diversity Plus: BE3C Assay for Interleukin-1 alpha (IL1a) Biomarker Activity (AID 2283016); conditions: primary human bronchial epithelial cells; actives raise or lower the signal
Outline: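 Human primary bronchial epithelial cells (BE3C system) were dosed with compound and IL-1a measured by ELISA 24 h later. Activity was fitted bidirectionally against DMSO baseline; cytotoxicity was tracked in parallel cultures by SRB total-protein staining.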

[4] = read-out: Monocyte Chemoattractant Protein-1 (MCP1), CCL2 (gene 6347); experiment: BSK_3C_MCP1: BioMAP Diversity Plus: 3C Assay for Monocyte Chemoattractant Protein-1 (MCP1) Biomarker Activity (AID 2283017); conditions: primary human endothelial cells (HUVEC); actives raise or lower the signal
Outline: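 HUVEC, 3C system; 24 h chemical exposure; MCP-1 by ELISA; bidirectional curve fit vs DMSO baseline.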

[5] = read-out: Monocyte Chemoattractant Protein-1 (MCP1), CCL2 (gene 6347); experiment: BSK_4H_MCP1: BioMAP Diversity Plus: 4H Assay for Monocyte Chemoattractant Protein-1 (MCP1) Biomarker Activity (AID 2283018); conditions: primary human endothelial cells (HUVEC); actives raise or lower the signal
Outline: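 Human umbilical vein endothelial cells (4H system) dosed with chemical; MCP-1 measured by ELISA 24 h after dosing. Bidirectional curve fitting against DMSO negative control as baseline; parallel SRB total-protein staining tracks overt cytotoxicity.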

[6] = read-out: Human Leukocyte Antigen - DR isotype (HLADR), HLA-DRA (gene 3122); experiment: BSK_3C_HLADR: BioMAP Diversity Plus: 3C Assay for Human Leukocyte Antigen - DR isotype (HLADR) Biomarker Activity (AID 2283019); conditions: primary human endothelial cells (HUVEC); actives raise or lower the signal
Outline: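 HUVEC, 3C stimulation, 24 h post-dose; HLA-DR by ELISA; bidirectional curve fit vs DMSO baseline; gain or loss of signal scored.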

[7] = read-out: Interleukin-8 (IL8), CXCL8 (gene 3576); experiment: BSK_3C_IL8: BioMAP Diversity Plus: 3C Assay for Interleukin-8 (IL8) Biomarker Activity (AID 2283020); conditions: primary human endothelial cells (HUVEC); actives raise or lower the signal
Outline: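 Primary human umbilical vein endothelial cells (3C system) were exposed to test chemical for 24 h, then IL-8 was quantified by ELISA. Responses were fitted bidirectionally against DMSO vehicle as baseline.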

[8] = read-out: Monokine induced gamma interferon (MIG), CXCL9 (gene 4283); experiment: BSK_3C_MIG: BioMAP Diversity Plus: 3C Assay for Monokine induced gamma interferon (MIG) Biomarker Activity (AID 2283021); conditions: primary human endothelial cells (HUVEC); actives raise or lower the signal;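 on AC50: MIG protein level measured by immunoassay in the treated endothelial cultures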
Outline: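 Primary human umbilical vein endothelial cells in the 3C system were exposed to chemical for 24 h, after which MIG was quantified by ELISA. Activity was fitted bidirectionally against DMSO as negative control and baseline.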

[9] = target: human Vitamin D Receptor (VDR), VDR (gene 7421) (UniProt P11473); experiment: ATG_VDR_TRANS: Attagene TRANS-FACTORIAL HepG2 Assay for human Vitamin D Receptor (VDR) (AID 2283022; active means hit-call score of the fitted dose curve at least 0.9, where 1 is the maximum)
Outline: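 RT-PCR/capillary electrophoresis read-out of reporter mRNA induction in transiently transfected HepG2; 24 h dosing; chimeric NR-Gal4 (TRANS format); gain-of-signal fit against DMSO baseline.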

[10] = read-out: Matrix Metallopeptidase 1 (MMP1), MMP1 (gene 4312); experiment: BSK_BE3C_MMP1: BioMAP Diversity Plus: BE3C Assay for Matrix Metallopeptidase 1 (MMP1) Biomarker Activity (AID 2283024); conditions: primary human bronchial epithelial cells; actives raise or lower the signal
Outline: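 Primary human bronchial epithelial cells were dosed with test chemicals, and MMP1 levels were measured by ELISA 24 h later. Data were fitted bidirectionally against DMSO as the negative control and activity baseline.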

[11] = BSK_3C_Vis: BioMAP Diversity Plus: 3C Assay for Morphology Visualization (AID 2283025); conditions: primary human endothelial cells (HUVEC);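 further: fitted both ways so gain or loss versus DMSO counts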
Outline: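 Human umbilical vein endothelial cells in the 3C system were imaged by light microscopy 24 h after chemical dosing to record cell morphology. Activity was fitted bidirectionally against DMSO as negative control and baseline; the endpoint serves as a background control.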

[12] = read-out: Pselectin, SELP (gene 6403); experiment: BSK_4H_Pselectin: BioMAP Diversity Plus: 4H Assay for Pselectin Biomarker Activity (AID 2283026); conditions: primary human endothelial cells (HUVEC); actives raise or lower the signal
Outline: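 Primary human umbilical vein endothelial cells were exposed to test chemical for 24 h, then cell-surface P-selectin was quantified by ELISA. Activity was fitted bidirectionally against DMSO as negative control and baseline.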

[13] = BSK_4H_SRB: Viability Assessment in the BioMAP Diversity Plus: 4H Assay (AID 2283027); conditions: primary human endothelial cells (HUVEC);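 further: cells exposed to compound for 24 h before staining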;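 on AC50: curves fitted both ways versus DMSO so AC50 may be loss or gain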
Outline: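 Absorbance at 560 nm of SRB-stained total protein served as the viability read-out in confluent primary human umbilical vein endothelium 24 h after chemical treatment. Curves were fitted bidirectionally against DMSO as negative control.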

[14] = BSK_BE3C_SRB: Viability Assessment in the BioMAP Diversity Plus: BE3C Assay (AID 2283028); conditions: primary human bronchial epithelial cells;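 on AC50: fitted both ways so AC50 may mark signal gain or loss versus DMSO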
Outline: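 Primary human bronchial epithelium; chemical dosing, 24 h; 10% TCA fix, 0.1% SRB stain, A560; bidirectional fit vs DMSO baseline.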

[15] = read-out: Thrombomodulin, THBD (gene 7056); experiment: BSK_3C_Thrombomodulin: BioMAP Diversity Plus: 3C Assay for Thrombomodulin Biomarker Activity (AID 2283029); conditions: primary human endothelial cells (HUVEC); actives raise or lower the signal
Outline: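 Primary human umbilical vein endothelial cells (3C system) were exposed to chemical for 24 h, then thrombomodulin levels were measured by ELISA. Activity was fitted bidirectionally against the DMSO negative control as baseline.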

[16] = read-out: Urokinase-type plasminogen activator receptor (uPAR), PLAUR (gene 5329); experiment: BSK_4H_uPAR: BioMAP Diversity Plus: 4H Assay for Urokinase-type plasminogen activator receptor (uPAR) Biomarker Activity (AID 2283030); conditions: primary human endothelial cells (HUVEC); actives raise or lower the signal
Outline: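 HUVEC, 24 h post-dose; uPAR by ELISA; bidirectional fit vs DMSO baseline.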

[17] = BSK_3C_SRB: Viability Assessment in the BioMAP Diversity Plus: 3C Assay (AID 2283023); conditions: primary human endothelial cells (HUVEC);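 further: cells read 24 h after compound dosing; fitted both ways against DMSO so a hit may be signal rise or drop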
Outline: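 HUVEC, 24 h post-dose; 10% TCA fix, 0.1% SRB stain, A560 nm. Bidirectional curve fit vs DMSO negative control.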

[18] = target: Retinoic acid receptor RXR-alpha (Homo sapiens) (UniProt P19793); experiment: ATG_RXRa_TRANS: Attagene TRANS-FACTORIAL HepG2 Assay for human Retinoid X Receptor alpha (RXRa) (AID 2283012; active means hit-call score of the fitted dose curve at least 0.9, where 1 is the maximum)
Outline: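 HepG2 cells transiently transfected with multiplexed GAL4-UAS reporter units and chimeric NR-GAL4 fusions, dosed 24 h. Reporter mRNA measured by RT-PCR, FAM labelling, HpaI digestion and capillary electrophoresis; gain-of-signal fitted relative to DMSO baseline.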

Measured: AC50

Chain of human RAR-related Orphan Receptor beta (RORb), RORB (gene 6096) (Q92753 whole entry, looked up, the tested form may be a part): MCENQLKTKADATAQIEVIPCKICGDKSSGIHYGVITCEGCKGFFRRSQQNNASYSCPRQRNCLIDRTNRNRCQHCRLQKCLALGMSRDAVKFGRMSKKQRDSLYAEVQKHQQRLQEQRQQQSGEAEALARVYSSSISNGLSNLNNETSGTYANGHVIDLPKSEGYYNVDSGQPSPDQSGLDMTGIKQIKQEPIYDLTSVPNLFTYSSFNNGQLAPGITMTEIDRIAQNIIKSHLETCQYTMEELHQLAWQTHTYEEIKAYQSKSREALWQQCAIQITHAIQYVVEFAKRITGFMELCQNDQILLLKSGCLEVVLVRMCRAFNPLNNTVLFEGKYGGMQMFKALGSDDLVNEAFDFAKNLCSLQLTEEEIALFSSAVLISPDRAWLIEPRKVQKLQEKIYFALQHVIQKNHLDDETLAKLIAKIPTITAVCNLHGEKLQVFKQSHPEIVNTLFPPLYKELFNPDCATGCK
Chain of E-selectin (Homo sapiens) (P16581 whole entry, looked up): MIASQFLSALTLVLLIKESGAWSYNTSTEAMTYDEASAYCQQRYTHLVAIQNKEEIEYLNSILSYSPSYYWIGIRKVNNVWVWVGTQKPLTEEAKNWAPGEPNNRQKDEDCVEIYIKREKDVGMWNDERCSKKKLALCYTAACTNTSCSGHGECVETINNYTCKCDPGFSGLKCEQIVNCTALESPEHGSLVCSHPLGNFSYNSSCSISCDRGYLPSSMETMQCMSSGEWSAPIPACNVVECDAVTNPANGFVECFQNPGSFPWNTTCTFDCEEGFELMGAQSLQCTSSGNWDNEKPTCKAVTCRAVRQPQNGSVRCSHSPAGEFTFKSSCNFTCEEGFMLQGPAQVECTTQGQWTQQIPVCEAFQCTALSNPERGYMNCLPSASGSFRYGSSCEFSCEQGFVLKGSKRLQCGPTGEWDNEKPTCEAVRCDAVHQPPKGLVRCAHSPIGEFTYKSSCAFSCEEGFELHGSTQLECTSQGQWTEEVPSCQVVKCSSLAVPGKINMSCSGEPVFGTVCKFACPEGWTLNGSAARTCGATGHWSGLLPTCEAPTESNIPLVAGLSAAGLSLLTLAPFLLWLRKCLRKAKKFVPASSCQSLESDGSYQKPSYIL
Chain of human Vitamin D Receptor (VDR), VDR (gene 7421) (P11473 whole entry, looked up, the tested form may be a part): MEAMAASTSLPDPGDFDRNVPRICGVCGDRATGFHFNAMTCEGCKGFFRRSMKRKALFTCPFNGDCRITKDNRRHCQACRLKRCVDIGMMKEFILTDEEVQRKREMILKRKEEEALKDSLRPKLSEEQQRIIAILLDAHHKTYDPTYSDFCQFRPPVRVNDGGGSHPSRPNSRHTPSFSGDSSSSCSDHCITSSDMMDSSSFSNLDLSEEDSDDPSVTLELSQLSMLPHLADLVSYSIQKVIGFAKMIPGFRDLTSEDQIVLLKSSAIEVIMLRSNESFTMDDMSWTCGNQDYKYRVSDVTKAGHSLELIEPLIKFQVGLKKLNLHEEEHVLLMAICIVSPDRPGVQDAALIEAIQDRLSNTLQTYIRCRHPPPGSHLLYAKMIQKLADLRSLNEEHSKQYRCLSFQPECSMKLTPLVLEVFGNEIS
Chain of Retinoic acid receptor RXR-alpha (Homo sapiens) (P19793 whole entry, looked up, the tested form may be a part): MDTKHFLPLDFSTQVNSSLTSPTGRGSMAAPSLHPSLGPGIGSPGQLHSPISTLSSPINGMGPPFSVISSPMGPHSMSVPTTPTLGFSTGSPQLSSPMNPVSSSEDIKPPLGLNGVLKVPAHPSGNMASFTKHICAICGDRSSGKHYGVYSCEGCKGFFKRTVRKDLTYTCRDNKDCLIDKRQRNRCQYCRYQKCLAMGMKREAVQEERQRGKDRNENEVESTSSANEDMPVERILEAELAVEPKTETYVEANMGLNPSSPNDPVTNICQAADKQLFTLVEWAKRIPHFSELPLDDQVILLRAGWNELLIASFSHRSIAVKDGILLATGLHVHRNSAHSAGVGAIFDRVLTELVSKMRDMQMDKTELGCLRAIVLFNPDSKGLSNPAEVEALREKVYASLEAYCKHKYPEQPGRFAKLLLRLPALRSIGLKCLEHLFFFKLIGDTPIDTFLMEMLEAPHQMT

COc1nc(C)nc(NC(=O)NS(=O)(=O)c2ccccc2CCC(F)(F)F)n1
inactive: [1] | [2] | [3] | [4] | [5] | [6] | [7] | [8] | [9] | [10] | [11] | [12] | [13] | [14] | [15] | [16]
active: [6] 20 µM

Cc1ccc(-c2c(Cl)nc(C#N)n2S(=O)(=O)N(C)C)cc1
active: [2] 15.8 µM | [4] 26.3 µM | [5] 20 µM | [6] 20 µM | [7] 15.8 µM | [11] 15.2 µM | [12] 17.7 µM | [13] 25.5 µM | [14] 27.4 µM | [16] 14.7 µM
inactive: [1] | [3] | [8] | [9] | [10] | [15]

COP(N)(=O)SC (stereo unspecified)
not listed: [9] | [17]
inactive: all other assays above

O=C(O)c1nc(Cl)ccc1Cl
active: [11] 39 µM
inactive: [1] | [2] | [3] | [4] | [5] | [6] | [7] | [8] | [10] | [11] | [12] | [13] | [14] | [15] | [16]

COC(=O)c1ccccc1C(=O)OC
not listed: [18]
inactive: all other assays above

C#CCOS(=O)OC1CCCCC1Oc1ccc(C(C)(C)C)cc1 (stereo unspecified)
inactive: [1] | [10] | [15]
active: [2] 1.13 µM | [3] 30.3 µM | [4] 10.9 µM | [5] 10.1 µM | [6] 6.28 µM | [7] 7.04 µM | [8] 20 µM | [11] 5.07 µM | [12] 3.97 µM | [13] 11.3 µM | [14] 22.7 µM | [16] 20 µM

Cc1c(F)c(F)c(COC(=O)C2C(/C=C(\Cl)C(F)(F)F)C2(C)C)c(F)c1F (stereo unspecified)
active: [2] 12 µM | [6] 14.8 µM | [17] 13.7 µM | [11] 9.8 µM
not listed: [14] | [18]
inactive: all other assays above

CC1=C(C(=O)Nc2ccccc2)SCCO1
active: [6] 10.6 µM
not listed: [17] | [18]
inactive: all other assays above

COC(=O)C(C)Oc1ccc(Oc2ccc(Cl)cc2Cl)cc1 (stereo unspecified)
active: [4] 25.4 µM | [6] 13.8 µM | [11] 39 µM
inactive: [1] | [2] | [3] | [4] | [5] | [6] | [7] | [8] | [9] | [10] | [11] | [12] | [13] | [14] | [15] | [16]

CC(C)C1(C)N=C(c2nc3ccccc3cc2C(=O)O)NC1=O (stereo unspecified)
not listed: [9] | [17] | [18]
inactive: all other assays above
